Assay results published in ChEMBL document CHEMBL3988442, “University of Dundee, Small-Polar-MMV Screening Library” (2021).

Assays:
[1] = target: T1, Aspartate--tRNA(Asp/Asn) ligase (Mycobacterium tuberculosis (strain ATCC 25618 / H37Rv)) (UniProt P9WFW3); assay: Assay for Asp RNA synthetase-1 from Mycobacterium tuberculosis; format: functional; parameters: scale not given: direction of the effect not stated beside the values; conditions: 30 µM; note: in the data most compounds retested in dose-response had high values
T1 sequence (whole entry): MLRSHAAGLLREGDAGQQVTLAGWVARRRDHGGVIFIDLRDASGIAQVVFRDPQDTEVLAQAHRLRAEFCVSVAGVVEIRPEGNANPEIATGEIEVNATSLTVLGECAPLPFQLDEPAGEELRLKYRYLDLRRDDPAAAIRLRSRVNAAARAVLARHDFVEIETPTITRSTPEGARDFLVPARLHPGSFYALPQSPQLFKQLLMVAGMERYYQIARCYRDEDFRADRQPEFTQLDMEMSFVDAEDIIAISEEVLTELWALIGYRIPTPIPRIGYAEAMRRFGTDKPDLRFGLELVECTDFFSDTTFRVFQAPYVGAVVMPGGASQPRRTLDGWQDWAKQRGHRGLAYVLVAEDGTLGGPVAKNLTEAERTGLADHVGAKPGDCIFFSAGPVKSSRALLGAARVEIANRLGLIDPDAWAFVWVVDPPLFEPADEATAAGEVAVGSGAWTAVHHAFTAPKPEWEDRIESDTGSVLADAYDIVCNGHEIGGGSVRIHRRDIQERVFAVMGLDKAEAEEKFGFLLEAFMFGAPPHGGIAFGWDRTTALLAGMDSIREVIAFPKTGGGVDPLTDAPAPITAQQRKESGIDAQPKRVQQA

[2] = target: Shiga toxin 2 (Escherichia coli O157:H7) (UniProt P09385+P09386); assay: E. coli 0.157:H7 Shiga Toxin SOP - stx2 screening assay; format: functional; parameters: scale not given: direction of the effect not stated beside the values; conditions: 30 µM

Compound	Percent Effect [1] [%]	Percent Effect [2] [%]
CNS(=O)(=O)Cc1ccc(CNC(=O)c2ccc(C)[nH]c2=O)cc1	-0.577	-39.3
c1cc(-c2nc(CN3CCn4c(nnc4C4CC4)C3)cs2)cs1	-2.61	-11.5
CC(C)N(Cc1cccc(F)c1)Cc1nc2c(cnn2C)c(=O)[nH]1	-5.3	-0.112
Cc1nc(C)n(CC2CN(CC(=O)Nc3nccs3)CCO2)n1 (stereo unspecified)	-3.2	0.609
c1cc2c(cc1C1CCCN1Cc1nnnn1C1CC1)OCCO2 (stereo unspecified)	-1.25	3.61
Cn1cnc(S(=O)(=O)N2CCCC2)c1Cl	-1.03	-7.1
c1ccc(Cn2cc3c(n2)C(COCC2CC2)OCC3)nc1 (stereo unspecified)	4.12	-12.1
Cc1nc(C)n(CC2CCCN2CC(=O)NCCc2ccccc2)n1 (stereo unspecified)	-7.16	-6.86
CC(=O)N1CCN(c2cc(-c3ccccc3)nc3c(C)c(C)nn23)CC1	2.46	-33.1
CC(NC(=O)Nc1cc(F)ccc1N1CCCCC1)c1nncn1C (stereo unspecified)	-3.23	20.1
O=C(NCC1COCc2c(-c3cccnc3)nnn2C1)c1cccs1 (stereo unspecified)	9.59	-14.9
Cc1ccc2c(n1)N(Cc1cccnc1)CCN(C(=O)C1CCC1)C2	14.8	-15.2
O=C(c1ncccn1)N1C[C@H]2CCC[C@@]2(COCc2ccncc2)C1	-2.08	-24.5
CC(NC(=O)CSCC#N)c1ccccc1 (stereo unspecified)	2.98	13.3
Cn1cccc1C(=O)N1CCc2ncc(Cn3cccn3)n2CC1	-0.291	-19.1
Cc1nc(CN(Cc2cccs2)C2CCS(=O)(=O)C2)oc1C (stereo unspecified)	-1.77	34.6
O=C1c2cnc(N3CCOCC3)nc2CN1c1ccc2c(c1)OCO2	7.52	-25.1
Cc1cnn(C2CCCN(C(=O)Cc3cn4ccccc4n3)C2)c1 (stereo unspecified)	-6.71	-40.6
N#Cc1ccccc1CN1CCCCC1Cn1cncn1 (stereo unspecified)	0.359	25
Cc1cc(C)c2cc(CNCc3ccccc3)c3nn(C)c(=O)n3c2c1	-2.43	-0.711
CCOC(=O)N1CCN(C(=O)c2ccc3ccn(C)c3c2)CC1	-0.585	1.39
Cn1c(NCC(O)c2ccc(F)cc2F)c(C#N)c(=O)n(C)c1=O (stereo unspecified)	-5.91	-8.41
CCOCCN1CCn2c(C)nnc2C1	1.76	-30.6
Cc1ccc(CN2CCn3cc(CN(C)Cc4ccco4)nc3C2)o1	1.01	-24.1
CCc1nc(C(=O)N2CCN(C)CC2C)nn1-c1ccccc1Cl (stereo unspecified)	11.5	26.3
CN(Cc1ccco1)C[C@H]1OC[C@@H]2CCN(Cc3cccs3)C[C@@H]21	3.35	-17.4

Compound	Percent Effect [1] [%]	Percent Effect [2] [%]
CCC(=O)N1CCC(O)(c2ncc(OC)nc2OC)CC1	1.66	16.1
Cc1ncnc2c1CCN(Cc1cccs1)CC2	9.2	-21.2
COc1ccc(C2=CCN(C(=O)C3CCCN(C(N)=O)C3)CC2)cc1 (stereo unspecified)	1.94	26.5
Fc1ccc2c(c1)C(NCc1nnc3n1CCCCC3)CCCO2 (stereo unspecified)	-3.62	-12.2
COC(=O)CS(=O)(=O)CCC(=O)N1CCCC1c1ccsc1 (stereo unspecified)	-1.34	-0.403
Cc1cccc(N2Cc3nc(=O)[nH]n3C2=O)c1	-3.43	-54.1
c1cc(OCc2ccc3c(c2)OCO3)ccc1CNC1CC1	-1.47	-108
COc1ccccc1OCC(=O)NS(=O)(=O)c1cc(F)ccc1F	0.145	-7.87
Cc1nc(-c2ccsc2)ccc1C(=O)NCCN1CCOCC1	-2.94	-4.33
O=C(NC[C@]12COC[C@H]1CN(C1CCOCC1)C2)c1ccco1	1.57	-3.12
COc1cc(C)c(C(C)NC(=O)Nc2nnc(C)s2)cc1OC (stereo unspecified)	-7.26	9.98
CCO[C@@H]1CO[C@@]2(CCCN(Cc3scnc3C)C2)C1	-7.13	-25
Cn1ccnc1CN1CCCC(Cc2ccccn2)C1 (stereo unspecified)	-2.49	-6.98
CS(=O)(=O)N1CCCC12CCCN(S(=O)(=O)c1cc(F)cc(F)c1)C2 (stereo unspecified)	-0.24	2.89
NC(=O)c1ccc(N2CCCCC2)c(NC(=O)c2cncc(Br)c2)c1	13.7	-52.6
c1ccc(C(OCCNC2CCc3ncnn3C2)c2ccccc2)cc1 (stereo unspecified)	2.94	-14.7
CCS(=O)(=O)Nc1ccn(Cc2cccc(Cl)c2)n1	4.7	-12.9
CC(NC(=O)NCCCn1ccnc1)c1ccc2c(c1)OCCCO2 (stereo unspecified)	1.46	20.4
COc1ccc(NC(=O)N2CCCC2c2ccco2)cc1OC (stereo unspecified)	1.24	-11.9
Cc1noc(C)c1CN1CCN(C(=O)Cn2cncn2)CC1	3.12	7.4
COc1cccc(COCC(=O)N2CCCC(N3CCCC3)CC2)c1 (stereo unspecified)	-5.12	12.6
Cc1ccc(-c2nc(CN3CCc4c(ncn4C)C3)cs2)o1	-4.21	0.313
CCN(C(=O)CCCOc1ccccc1F)c1ccncc1	-2.34	1.08
COc1cc(S(=O)(=O)N2CCc3ccc(F)cc32)cc(C(=O)O)c1OC	1.4	2.68
Cc1nnc(N2C[C@H](C(=O)NCC3CC3)[C@@H]3CCO[C@@H]3C2)s1	-0.219	-6.05
CN(C)CCN(C)C(=O)c1cnc2c(c1)nc(-c1ccccc1Cl)n2C	7.01	9.89

Compound	Percent Effect [1] [%]	Percent Effect [2] [%]
Cc1cnn(CC2CCCN2C(=O)c2cccc(CC#N)c2)c1 (stereo unspecified)	-1.43	8.24
Cc1cnn(CCC(=O)N2CCC(Nc3cccnn3)CC2)c1	1.38	16.1
CC(C)c1ncc2c(n1)CN(Cc1cccc(C#N)c1)CC2	0.9	-1.08
c1csc(CN2CCn3c(Cn4cncn4)cnc3C2)n1	-1.25	-17.5
CN(Cc1ccc2c(c1)OCCO2)C(=O)NCCc1cnn(C)c1	3	26.7
Cc1cc(C)n(CC2CN(CC(=O)Nc3c(C)n[nH]c3C)CCO2)n1 (stereo unspecified)	-0.486	6.68
CNC(=O)[C@H]1CO[C@H]2CCN(Cc3ccc4ccccc4n3)C[C@H]2C1	2.46	-3.36
CCOc1cccc(C(=O)N2CCN(c3nccc(OC)n3)CC2)c1	7.36	22.4
Cn1cc(CCC(=O)N2CCN(Cc3ccncc3)CC2)cn1	-1.76	1.29
CC1CCN(Cc2cnc(S(=O)(=O)CC3CC3)n2CC2CCCO2)CC1 (stereo unspecified)	-2.12	-24.8
O=C(NCC(O)c1ccc(F)c(F)c1)c1cccnc1OCC(F)(F)F (stereo unspecified)	-1.66	-9.04
CCN1C[C@H]2CCN(C(=O)NC3CCCC3)CC[C@H]2S1(=O)=O	-0.232	-57.6
CCCNC(=O)CN1CCC(C(=O)Nc2cnn(CC)c2)CC1	0.927	20.3
Cc1ccc(C(C)NC(=O)Nc2ccccc2CN2CCOCC2)o1 (stereo unspecified)	-6.02	17.3
CN(Cc1ccccc1)C1COC2(CCN(Cc3nccs3)CC2)C1 (stereo unspecified)	-2.36	-24.7
Cn1cnc2c(N3CCCC3)nc(C3CCNCC3)cc21	3.17	-31.9
O=C(Cc1ccsc1)N1CCC(n2nc(-c3ccco3)ccc2=O)CC1	-0.938	18.8
COCC(=O)N1CCC2(CC1)CC(CC(=O)NC1CC1)c1ccccc12 (stereo unspecified)	-1.39	9.56
COc1cc(CCC(=O)NC2CC2)ccc1OCC(F)(F)F	1.01	30.2
Cc1nc(CN2CCCC(CCc3c(F)cccc3F)C2)c[nH]1 (stereo unspecified)	-1.36	-14.3
Cn1ccnc1N1CCN(C(=O)Cc2ccc(F)cc2)CC1	3.25	-73
CCc1ccc(CN2CCC3(CC2)CNC(=O)CO3)o1	-0.662	-2.48
CN(CCCC#N)C1CCCN(Cc2noc(C3CC3)n2)C1 (stereo unspecified)	-2.54	7.14
C[C@@H]1CN(C(=O)c2ccsc2)C[C@]12CCN(c1ccsc1)C2=O	-1.75	1.46
CN(C)c1ncc(CN2CCC(c3nnsc3S(C)(=O)=O)CC2)cn1	-3.26	1.96
Cn1ncc2c(NCCC34CCCN3CCC4)nc(C3CCCC3)nc21	8.28	-7.47

Compound	Percent Effect [1] [%]	Percent Effect [2] [%]
c1cncc(CN2CCc3ncnc(C4CCOC4)c3CC2)c1 (stereo unspecified)	3.1	-17.7
CN(C)c1ncc(CN2CCOC(C(=O)Nc3ccccc3)C2)cn1 (stereo unspecified)	6.13	-0.28
CCN(CC)C1CCN(C(=O)NCc2c(C)noc2C)CC1	0.182	-1.12
COc1cccc(CNC(=O)C(c2cccc(F)c2)N2CCOCC2)c1 (stereo unspecified)	1.86	-6.55
Cc1noc(C)c1CN1CC[C@H]2OCC[C@@H](C(=O)N3CCCO3)[C@@H]2C1	-1.14	-15.4
CC(C(=O)N1CCCN(c2ncccc2C#N)CC1)n1ccnc1 (stereo unspecified)	-0.45	24
Cc1cc(NC(=O)N2CCN(c3nc(C)c(C)s3)CC2)no1	0.38	-22.7
Cc1cc(C)c2c(OCC(=O)NC(C)C)nn(C)c2n1	-1.15	-0.409
Cc1n[nH]c(C)c1NC(=O)CN1CCOC(Cn2cccn2)C1 (stereo unspecified)	-0.605	31.6
CN1CCOC(CNC(=O)Cc2ccccc2F)C1 (stereo unspecified)	-1.99	-8.98
O=C(Cc1noc2ccccc12)N1CCCC1c1noc(C2CC2)n1 (stereo unspecified)	-3.11	8.27
Cc1noc(C)c1CN1C(=O)[C@H]2CC[C@@H]1CN(Cc1cccnc1N)C2	3.56	-24.1
Cc1ccc(C(=O)N2CCN(CCCSCC#N)CC2)o1	3.17	-67.1
CCOc1cccc(C(C)NC(=O)N2CCC(C(N)=O)CC2)c1 (stereo unspecified)	-2	11.2
CC(O)CN1CCC(CNCc2ccccc2Br)CC1 (stereo unspecified)	1.21	-20.4
CCN(CC)Cc1ccc(C(=O)N2CCN(CC(C)O)CC2)cc1 (stereo unspecified)	0.607	8.97
CC(=O)N(C)c1nc(CN2CCOC(Cn3cc(C)cn3)C2)cs1 (stereo unspecified)	-3.86	-9.15
CCOc1nnc(CNC2CCCN(c3ccc(C)nn3)C2)s1 (stereo unspecified)	9.48	19.6
CC(C)c1nn(C)c(N(C)C)c1CNCc1ccccc1CN(C)C	-0.745	23.7
CCOc1ccc(NC(=O)NCc2csc(NC)n2)cc1C	-0.262	-26.6
Cc1ncc(CN(C)CC2CCCN2c2cccnn2)s1 (stereo unspecified)	3.27	9.48
Cc1nc(CNC(=O)NCCc2ccc(N(C)C)cc2)cs1	6.93	16.6
Cc1nc(CN2CCC(N(C)Cc3noc(C(C)C)n3)C2)cs1 (stereo unspecified)	8.39	-23.4
Cc1[nH]c(=O)c(C#N)cc1C(=O)N1C[C@@H](CN2CCCC2)C[C@H](CO)C1	-2.04	-3.42
COc1ccc(Br)c(C(=O)NCCNc2ccc(C(F)(F)F)cn2)c1	7.7	23.3
